Measured values from PubChem BioAssay (Tox21).
Several values for one entry are separate records, joined by “and”; a condition that tells them apart may be missing. Equal entries are not always repeated. Results filed as inconclusive are left out. Activity calls are given as the source filed them. Calls follow the shape of the dose curve; as a rule, active = well fitted curve in the direction sought with a large enough effect in the repeat runs; inconclusive = weak or mixed curves; inactive = no such curve, though single readings can be large; an effect the other way counts as inactive or inconclusive.

What was measured:
[1] = A CellTox Green Cytotoxicity Assay to monitor cytotoxicity in HepG2 cells - 0 hour (AID 1224882); also: nearly all actives have a fitted effect of over 35% in size
How it was run: (§1)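 Read-out is fluorescence of a cyanine dye excluded from live cells that stains DNA of dead HepG2 cells, with signal proportional to cytotoxicity. Plates were read at 0, 8, 16, 24, 32 and 40 h after compound addition.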

[2] = A CellTox Green Cytotoxicity Assay to monitor cytotoxicity in HepG2 cells - 32 hour (AID 1224883); also: nearly all actives have a fitted effect of over 50% in size; also: potency is read from the fitted curve at half-maximal effect
How it was run: as §1

[3] = A CellTox Green Cytotoxicity Assay to monitor cytotoxicity in HEK293 cells - 8 hour (AID 1224884); also: nearly all actives have a fitted effect of over 35% in size; also: potency is read from the fitted curve at half-maximal effect
How it was run: (§2)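 Nonlytic real-time cytotoxicity: HEK293 + CellTox Green reagent plated, 5 h preincubation, pintool compound addition (23 nL in DMSO), 37 C for 40 h, fluorescence measured at successive time points.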

[4] = qHTS RealTime-Glo MT Cell Viability Assay in HEK293 cells - 24 hour (AID 1224886); also: nearly all actives have a fitted effect of over 50% in size; also: potency is read from the fitted curve at half-maximal effect; as to activity change, negative = cytotoxicity: top concentration of the series differs between compounds
How it was run: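 Quantitative high-throughput screen of the Tox21 10K library in HEK293: cells and RealTime-Glo reagents plated together, compound added at 5 h, luminescence monitored through 40 h at 37 C.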

[5] = qHTS RealTime-Glo MT Cell Viability Assay in HEK293 cells - 8 hour (AID 1224887); also: nearly all actives have a fitted effect of over 50% in size; also: potency is read from the fitted curve at half-maximal effect; as to activity change, negative = cytotoxicity: top concentration of the series differs between compounds
How it was run: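 Cells were seeded together with NanoLuc luciferase and a prosubstrate that viable cells reduce to a luciferase substrate. After a 5 h incubation at 37 C/5% CO2, compounds were added and luminescence was measured repeatedly during 40 h of treatment.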

[6] = A CellTox Green Cytotoxicity Assay to monitor cytotoxicity in HEK293 cells - 16 hour (AID 1224888); also: nearly all actives have a fitted effect of over 35% in size; also: potency is read from the fitted curve at half-maximal effect
How it was run: as §2

[7] = qHTS RealTime-Glo MT Cell Viability Assay in HepG2 cells - 0 hour (AID 1224889); also: nearly all actives have a fitted effect of over 50% in size; also: potency is read from the fitted curve at half-maximal effect
How it was run: (§3)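 Compound treatment began 5 h after plating HepG2 cells (600/well) with NanoLuc luciferase and prosubstrate. Plates stayed at 37 C for 40 h; luminescence was captured at six time points, 0 h through 40 h.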

[8] = A CellTox Green Cytotoxicity Assay to monitor cytotoxicity in HepG2 cells - 8 hour (AID 1224890); also: nearly all actives have a fitted effect of over 45% in size; also: potency is read from the fitted curve at half-maximal effect
How it was run: as §1

[9] = qHTS assay to identify small molecule antagonists of the estrogen receptor alpha (ER-alpha) signaling pathway using the BG1 cell line in the presence of 0.1 nM 17-beta-estradiol - cell viability counter screen (AID 1259241); also: nearly all actives have a fitted effect of over 40% in size; also: potency is read from the fitted curve at half-maximal effect
How it was run: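 In this screen, hormone-deprived VM7Luc4E2 cells were seeded at 4,000 per well, dosed with compound and 0.1 nM estradiol final, and incubated 22 hr at 37C and 5% CO2; fluorogenic live-cell protease signal reported viability.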

[10] = qHTS RealTime-Glo MT Cell Viability Assay in HepG2 cells - 16 hour (AID 1224885); also: nearly all actives have a fitted effect of over 50% in size; also: potency is read from the fitted curve at half-maximal effect
How it was run: as §3
% is scaled to controls: 0 for no effect and ±100 for the full control effect.

CC(CO)Oc1ccccc1 (configuration not stated)
inactive: Potency [1] | Potency [2] | Potency [3] | Potency [4] | Potency [5] | Potency [6] | Potency [7] | Potency [8] | Potency [9]

CC(C)(c1cc(Br)c(OCC(Br)CBr)c(Br)c1)c1cc(Br)c(OCC(Br)CBr)c(Br)c1 (configuration not stated)
inactive: Potency [1] | Potency [2] | Potency [10] | Potency [4] | Potency [5] | Potency [6] | Potency [7] | Potency [8] | Potency [9]

O=[N+]([O-])c1cccc(C(F)(F)F)c1
inactive: Potency [1] | Potency [2] | Potency [3] | Potency [4] | Potency [5] | Potency [6] | Potency [7] | Potency [8] | Potency [9]

CN(C)Cc1ccccc1O
inactive: Potency [1] | Potency [2] | Potency [3] | Potency [4] | Potency [5] | Potency [6] | Potency [7] | Potency [8] | Potency [9]

CCC(C)(CCC(C)C)C(=O)[O][Sn]([CH3])([CH3])[O]C(=O)C(C)(CC)CCC(C)C (configuration not stated)
inactive: Potency [1] | Potency [2] | Potency [3] | Potency [4] | Potency [5] | Potency [6] | Potency [7] | Potency [8] | Potency [9]

CCn1c2ccccc2c2cc([N+](=O)[O-])ccc21
inactive: Potency [1] | Potency [2] | Potency [3] | Potency [6] | Potency [7] | Potency [8] | Potency [9]

Nc1nc(N)nc(-c2cc(Cl)ccc2Cl)n1
inactive: Potency [1] | Potency [2] | Potency [10] | Potency [4] | Potency [5] | Potency [6] | Potency [7] | Potency [9]

C=C(CC)C(=O)c1ccc(OCC(=O)O)c(Cl)c1Cl
inactive: Potency [1] | Potency [2] | Potency [10] | Potency [4] | Potency [5] | Potency [6] | Potency [7] | Potency [8] | Potency [9]

OCCN1CCN(CCCN2c3ccccc3Sc3ccc(C(F)(F)F)cc32)CC1
inactive: Potency [1] | Potency [3] | Potency [7] | Potency [9]
active: Potency [2] 26.8 µM | Potency [4] 23.9 µM | Potency [6] 26.8 µM

CNC(=O)c1ccccc1Sc1ccc2c(/C=C/c3ccccn3)n[nH]c2c1
inactive: Potency [1] | Potency [2] | Potency [3] | Potency [6] | Potency [8] | Potency [9]
active: Potency [4] 7.56 µM

O=C(Nc1ccc2c(O)c(N=Nc3ccc(N=Nc4ccc(S(=O)(=O)O)cc4)cc3)c(S(=O)(=O)O)cc2c1)c1ccccc1
active: Potency [9] 12.2 µM
inactive: Potency [1] | Potency [2] | Potency [3] | Potency [4] | Potency [5] | Potency [6]

CCO[C@@H]1O[C@H](C(COCc2ccccc2)OCc2ccccc2)[C@H](OCc2ccccc2)[C@H]1O (some centres not stated)
inactive: Potency [1] | Potency [2] | Potency [3] | Potency [6] | Potency [8] | Potency [9]

Cc1cccc(C)c1NC(=O)c1ccc(N)cc1
inactive: Potency [1] | Potency [2] | Potency [10] | Potency [4] | Potency [5] | Potency [6] | Potency [7] | Potency [9]

OC[C@H]1O[C@H](O[C@H]2O[C@H](CO)[C@@H](O)[C@H](O)[C@H]2O)[C@H](O)[C@@H](O)[C@@H]1O
inactive: Potency [1] | Potency [2] | Potency [3] | Potency [4] | Potency [5] | Potency [6] | Potency [7] | Potency [9]

CCO[Si](OCC)(OCC)OCC
inactive: Potency [1] | Potency [2] | Potency [3] | Potency [4] | Potency [5] | Potency [6] | Potency [7] | Potency [8] | Potency [9]

CCCC(=O)OCOC(=O)C1=C(C)NC(C)=C(C(=O)OC)C1c1cccc(Cl)c1Cl (configuration not stated)
active: Potency [7] 10.7 µM
inactive: Potency [1] | Potency [2] | Potency [10] | Potency [4] | Potency [5] | Potency [6] | Potency [8] | Potency [9]

CCc1cccc(CC)c1NC(=O)CN(CC(=O)O)CC(=O)O
inactive: Potency [1] | Potency [2] | Potency [3] | Potency [4] | Potency [5] | Potency [6] | Potency [7] | Potency [8] | Potency [9]

CCCCCCCCCCCCOC(=O)c1ccc(O)cc1
inactive: Potency [1] | Potency [2] | Potency [3] | Potency [6] | Potency [7] | Potency [8]

CC(C)CCOC(=O)/C=C/c1ccccc1
inactive: Potency [1] | Potency [2] | Potency [10] | Potency [4] | Potency [5] | Potency [6] | Potency [7] | Potency [9]

CC(=O)[C@H]1CC[C@H]2[C@@H]3CCC4=CC(=O)CC[C@]4(C)[C@H]3CC[C@]12C
active: Potency [2] 49 µM | Potency [4] 15.4 µM and 17.4 µM | Potency [5] 13.7 µM | Potency [7] 6.88 µM and 5.49 µM
inactive: Potency [1] | Potency [3] | Potency [6] | Potency [8] | Potency [9]

Cc1ccc(C(C)C)cc2c(C)ccc1-2
inactive: Potency [1] | Potency [2] | Potency [10] | Potency [4] | Potency [5] | Potency [6] | Potency [7] | Potency [8]

CC(C)(C)CC(C)(C)c1ccc(Nc2ccc(C(C)(C)CC(C)(C)C)cc2)cc1
inactive: cytotoxicity [1] 0.162% [at 6.97 µM] | cytotoxicity increase [2] 0.939% [at 6.97 µM] | cytotoxicity increase [3] 0.178% [at 6.97 µM] | activity change, negative = cytotoxicity [4] 3.98% [at 6.97 µM] | activity change [6] 5.08% [at 6.97 µM, stronger effect = higher value] | activity change, negative = cytotoxicity [7] 1.23% [at 6.97 µM] | cytotoxicity increase [8] 1.07% [at 6.97 µM]

O=C1C(c2[nH]c3ccc(S(=O)(=O)O)cc3c2O)=Nc2ccc(S(=O)(=O)O)cc21
inactive: Potency [1] | Potency [2] | Potency [10] | Potency [4] | Potency [5] | Potency [6] | Potency [7] | Potency [8]

O=S(=O)(O)c1ccccc1/C=C/c1ccc(-c2ccc(/C=C/c3ccccc3S(=O)(=O)O)cc2)cc1
inactive: Potency [1] | Potency [2] | Potency [10] | Potency [4] | Potency [5] | Potency [6] | Potency [7] | Potency [8]

CCC(CC)C(C)CCOC(C)=O (configuration not stated)
inactive: Potency [1] | Potency [2] | Potency [10] | Potency [4] | Potency [5] | Potency [6] | Potency [7] | Potency [9]

CCCCCCCCCCCCOCCOCCOCCOCCOCCOCCOCCOCCOCCO
inactive: Potency [1] | Potency [7]
active: Potency [2] 23.9 µM | Potency [3] 16.9 µM | Potency [4] 5.35 µM | Potency [5] 10.7 µM | Potency [6] 12 µM | Potency [9] 13.3 µM

CCCCCCC1CCCC(=O)O1 (configuration not stated)
inactive: Potency [1] | Potency [2] | Potency [10] | Potency [4] | Potency [5] | Potency [6] | Potency [7] | Potency [8] | Potency [9]

O=c1[nH]c2ccccc2n1CCCN1CCN(C(c2ccccc2)c2ccccc2)CC1
inactive: Potency [1] | Potency [3] | Potency [6] | Potency [7] | Potency [9]
active: Potency [2] 23.9 µM | Potency [4] 19 µM | Potency [5] 21.3 µM

Nc1ccc(NCCO)c([N+](=O)[O-])c1
inactive: Potency [1] | Potency [2] | Potency [10] | Potency [4] | Potency [5] | Potency [6] | Potency [7] | Potency [8]

CCCCCCCCCCCCCCCC[N+](C)(C)CC
inactive: Potency [1] | Potency [7] | Potency [9]
active: Potency [3] 55.1 µM and 23.9 µM | Potency [10] 49.1 µM and 23.9 µM | Potency [4] 8.74 µM and 4.77 µM | Potency [5] 21.9 µM | Potency [6] 55.1 µM | Potency [8] 55.1 µM and 19 µM

Nc1nc(-c2ccccc2)cs1
inactive: Potency [1] | Potency [2] | Potency [4] | Potency [6] | Potency [7] | Potency [8] | Potency [9]

CCCNCCC
inactive: Potency [1] | Potency [3] | Potency [10] | Potency [4] | Potency [5] | Potency [6] | Potency [7] | Potency [8] | Potency [9]

OCC(F)(F)F
inactive: Potency [1] | Potency [3] | Potency [10] | Potency [4] | Potency [5] | Potency [6] | Potency [7] | Potency [8] | Potency [9]

C=C(C)c1cccc(C(=C)C)c1
inactive: Potency [1] | Potency [3] | Potency [10] | Potency [4] | Potency [5] | Potency [6] | Potency [7] | Potency [8] | Potency [9]
